Screening results deposited in PubChem by National Center for Advancing Translational Sciences (NCATS).
Compounds with a hit are over-represented: about 12% of the library has one in this group of screens.
Pf growth 96h: P. falciparum growth inhibition at 96 hours. P. falciparum luciferase reporter growth, 96 h. Potency, µM (titrated, usually from 28.7 µM), for the others: top-dose activity change, negative = inhibition, usual class: inhibitors. 320,000 compounds, 6.9% hits; also: % is scaled to controls: 0 for no effect and ±100 for the full control effect
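Parasite growth measured via integrated firefly luciferase reporter in P. falciparum. Infected erythrocytes at 2% hematocrit, 0.05% parasitemia final were treated 96 hours at 37 C under 5% CO2, and luminescence was read.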
SARS PLpro yeast: blocks SARS-CoV papain-like protease in a yeast assay; Potency, µM (doses to about 32.9 µM), for the others: at the top dose activity, positive = growth rescue, most hits filed as activators; 330,000 compounds, 0.19% hits; S. cerevisiae expressing SARS-CoV PLpro, growth rescue; calls by dose curve; also: 0% is about no effect; nearly all actives have a fitted effect of over 55% in size
NS1 inh: inhibitors of influenza NS1 protein function; Potency, µM (titrated, usually from 46.1 µM), for inactives: at the highest dose activity, positive = more growth; 270,000 compounds, 0.4% hits; calls by dose curve; also: actives are rising curves; nearly all actives have a fitted effect of over 50% in size
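In this qHTS, NS1 from influenza A is expressed in budding yeast, where it slows growth. Cells are switched from glucose to 2% galactose medium (pH 6.0, -URA), treated with compound, and growth recovery is read at OD600.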
HCV inh: inhibitors of hepatitis C virus infection. Huh7.5.1 HCVcc-Cre infection, luciferase reporter, 44 h. Potency, µM (series often up to 41.8 µM), for inactives: at the highest dose activity change, negative = inhibition, hits mostly inhibitors. 340,000 compounds, 3.4% hits. AID 651820; also: % is scaled to controls: 0 for no effect and ±100 for the full control effect
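Infectious HCV cell culture screen: compound-treated cells (1,000/well, pre-plated 4 h) are infected with HCVcc-Cre at roughly 0.5 moi and grown 44 h. Infection is quantified by luciferase signal after 15 min substrate incubation at room temperature.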
Pf growth 48h: inhibits P. falciparum growth in the first generation, 48 h. P. falciparum luciferase growth in erythrocytes, 48 h. AID 504832. Potency, µM (top dose mostly 28.7 µM), for the others: top-dose activity change, negative = inhibition, actives largely listed as inhibitors. 310,000 compounds, 5.9% hits; also: % is scaled to controls: 0 for no effect and ±100 for the full control effect
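Firefly luciferase activity from engineered P. falciparum reports growth; inhibitors lower the luminescent signal. Cultures contained 2% hematocrit erythrocytes at 0.1% final parasitemia.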
AMA1 RON2 block: AMA1-RON2 (P. falciparum) interaction inhibition | AID 720542 | 360,000 compounds, 0.2% hits | Potency, µM (series often up to 58.2 µM), without a hit: top-dose activity change, negative = inhibition, usual class: inhibitors | AlphaScreen AMA1-biotinylated RON2 peptide binding;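 also: 0% = vehicle wells and -100% = peptide control; nearly all actives have a fitted effect of over 45% in size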
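AMA1 (3D7) with his tag at 25 nM final met compounds first, then biotinylated RON2 peptide at 25 nM; detection used donor plus acceptor beads, 10 µg/mL apiece, read by AlphaScreen after 30 min at room temperature.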
* hit, by the source's call; ? = inconclusive; . = not tested or not shown; [ ] = dose if it differs, or a comment. Unless noted, calls follow the shape of the dose curve; as a rule, active = well fitted curve in the direction sought with a large enough effect; inconclusive = small, poorly fitted or top-dose-only effect, or another doubt; inactive = no such curve, though single readings can be large; an effect the other way counts as inactive or inconclusive. Potency is read from the fitted curve at half-maximal effect.

SMILES	Pf growth 96h	SARS PLpro yeast	NS1 inh	HCV inh	Pf growth 48h	AMA1 RON2 block
COc1ccc(C)cc1NC(=O)CN(C)S(=O)(=O)c1ccc2c(c1)c(=O)n(C)c(=O)n2C	2%	-2%	16%	15%	3%	-4%
CC(C)CC(c1nnnn1Cc1ccc2c(c1)OCO2)N1CCC(C(N)=O)CC1 (stereo unspecified)	37%	1%	-4%	4%	-3%	-9%
CCOc1cc(C(=O)Nc2cccc3ncccc23)cc(OCC)c1OCC	15µM*	0%	3%	-6%	.	-3%
CN(C(=O)c1ccc(NC(=O)Cc2ccc(NC(=O)C3CCN(C(=O)C4CCC4)CC3)cc2)cc1)C1CC1	9.3µM*	5%	.	-6%	?	-30%
COc1cc(CNCCc2c[nH]c3ccccc23)ccc1OCc1ccc(F)cc1	.	-12%	2%	13µM*	?	-22%
Cc1ccsc1/C=N/NC(=O)C(O)c1ccccc1 (stereo unspecified)	-14%	.	14%	7%	16%	-4%
Cn1c(NC(=S)Nc2ccccc2)nc2ccccc21	?	8.9µM*	7%	-17%	?	-1%[2.32 µM]
Oc1ccc(Cc2ccccc2)c2cccnc12	.	.	.	?	.	18%
CCCCCCCCN1C(=O)[C@H](CC(=O)NCCCOCCCC)C[C@@]2(C(=O)OC)CCCCC=C12	.	.	.	.	.	-4%
Cc1cn(C2CCCO2)c(=O)nc1N (stereo unspecified)	.	.	.	32%	.	?
CN(C)CCNC(=O)c1cc2c(s1)-c1ccc(Cl)cc1SC2	52%	-4%	-33%	11µM*	2.6µM*	3%
Cc1cccc(NC(=S)N2CCC(NC(=O)c3ccco3)CC2)c1	4%	3%	-6%	-5%	5%	0%
CCOC(=O)/C=C/C(=O)Nc1ccc(-c2nnc3n2CCCCC3)cc1	0.33µM*	0%	0%	14%	?	-1%
N#C/C(=C/c1ccc2c(c1)OCO2)C(=O)NCCc1c[nH]c2ccccc12	0%	2%	-7%	-9%	?	?
CCOc1ccc(N(CC(=O)NC2CCCC2)C(=O)CSc2nnc(COc3ccccc3)o2)cc1	7.4µM*	-9%	3%	22µM*	.	-5%
CC(C)COCc1ccc(O)c2ncccc12	8%	-1%	-36%	2.8µM*	?	-82%
Clc1ccc(/C=C\c2nc(Cl)c(-c3ccc(Cl)cc3)c(Cl)n2)cc1	.	.	-8%	.	.	.
Cc1cc(/C=C(\C#N)C(=O)Nc2ccc(Cl)cc2)c(C)n1-c1ccc(N2CCOCC2)c([N+](=O)[O-])c1	7.4µM*	3%	16%	?	12µM*	0%
COc1ccccc1N1CCN(CCCNC(=O)C2CCCN(c3ncnc4c3nc3n4CCCCC3)C2)CC1 (stereo unspecified)	?	1%	-7%	13µM*	?	-2%
COc1ccc(OCC(=O)Nc2cc(OC)ccc2N2CCCCC2)cc1	42%	0%	-1%	?	12µM*	-23%
O=S1(=O)CC(N2CCSCC2)CN1Cc1cn(Cc2cccc(C(F)(F)F)c2)nn1 (stereo unspecified)	.	.	.	.	.	-3%
O=C(O)c1ccc2c(c1)C(=O)N(c1cc([N+](=O)[O-])ccn1)C2=O	12%	1%	-2%	20%	3%[0.00184 µM]	0%
COC(=O)C1(Cc2cc(-c3cccnc3)no2)CCN(C(=O)OC(C)(C)C)CC1	10µM*	-12%	-55%	-8%	?	-3%
